Screening data from PubChem BioAssay.
Compounds with a hit are over-represented: about 8% of the library has one in this group of screens.
Gal4-VP16 FLuc – counter-screen for ROR gamma inhibitors: Gal4-VP16 reporter | Drosophila S2 Gal4-VP16 UAS-luciferase, luminescence, 20 h | Potency, µM (series often up to 53.6 µM), without a hit: at the top dose activity, negative = inhibition, hits mostly inhibitors | 3.5% of 310,000 active | AID 2546;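 note: Gal4-VP16 expression switched on by copper sulfate through the metallothionein promoter; potency is the fitted concentration of half-maximal effect; nearly all actives have a fitted effect of over 50% in size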
TSHR antag – human thyrotropin receptor antagonism; P16473; TSHR-expressing cells, TSH-stimulated cAMP HTRF, 2 h; stronger effect = lower value; activity change, negative = inhibition, % at 11.5 µM; 0.2% of 330,000 active; AID 504810;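 active = activity change below a set negative limit, meaning inhibition stronger than a set level, cut at about -70% in these data; inconclusive = activity change between two set negative limits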
Target sequence (P16473 whole entry, looked up): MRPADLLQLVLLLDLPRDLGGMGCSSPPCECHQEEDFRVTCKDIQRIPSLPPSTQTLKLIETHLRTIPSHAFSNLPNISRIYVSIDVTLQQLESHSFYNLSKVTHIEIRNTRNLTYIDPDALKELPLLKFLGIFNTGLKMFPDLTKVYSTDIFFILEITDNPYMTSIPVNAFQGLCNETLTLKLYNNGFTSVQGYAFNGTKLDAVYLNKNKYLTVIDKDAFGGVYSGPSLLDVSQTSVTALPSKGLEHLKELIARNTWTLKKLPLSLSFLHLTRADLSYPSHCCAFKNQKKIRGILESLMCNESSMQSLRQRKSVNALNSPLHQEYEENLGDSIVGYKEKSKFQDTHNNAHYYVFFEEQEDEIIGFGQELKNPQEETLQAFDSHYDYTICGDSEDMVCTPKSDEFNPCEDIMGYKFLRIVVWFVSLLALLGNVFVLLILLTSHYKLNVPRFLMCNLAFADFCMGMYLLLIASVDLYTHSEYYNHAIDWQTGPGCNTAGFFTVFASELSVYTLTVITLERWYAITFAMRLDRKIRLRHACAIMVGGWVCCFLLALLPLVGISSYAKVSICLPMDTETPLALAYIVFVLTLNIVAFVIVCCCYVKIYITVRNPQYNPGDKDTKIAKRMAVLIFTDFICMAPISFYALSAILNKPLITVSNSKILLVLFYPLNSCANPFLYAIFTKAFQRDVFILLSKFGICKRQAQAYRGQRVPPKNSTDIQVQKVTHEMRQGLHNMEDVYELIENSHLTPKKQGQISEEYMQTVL
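TSHR-expressing cells were treated with compounds, then stimulated with TSH at EC80 (4nM final) for 2 hours at 37 deg C. Cellular cAMP was measured by HTRF competition between lysate cAMP and cAMP-d2 for a cryptate-labelled anti-cAMP antibody.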
RORgamma inh – inhibitors of mouse ROR gamma transcriptional activity | P51450 | Drosophila S2 Gal4-RORgamma UAS-luciferase reporter, 20 h | Potency, µM (series often up to 53.6 µM), for inactives: at the highest dose activity change, negative = inhibition, actives largely listed as inhibitors | 5.4% of 310,000 active | AID 2551; note: potency is the fitted concentration of half-maximal effect; nearly all actives have a fitted effect of over 60% in size
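ROR gamma transcriptional activity was tracked as Gal4-UAS luciferase output in stably transfected Drosophila Schneider cells, with compound added 1 hr before 700 uM copper sulfate induction and a 20 hr ambient-temperature incubation.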
ELG1 repair inh – blocks ELG1-dependent DNA repair in HEK293T cells | AID 504467 | HEK293T ELG1-luciferase reporter, luminescence, 16 h; DNA damage induced by 5-fluorouridine | Potency, µM (highest dose often 46.1 µM), without a hit: at the highest dose activity change, negative = inhibition, hits mostly inhibitors | 2.3% of 330,000 active; note: potency is the fitted concentration of half-maximal effect; nearly all actives have a fitted effect of over 55% in size
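Reporter activity after DNA damage by 5-fluorouridine is monitored. Compound-treated cells incubate 16 hr at 37 °C, then ONE-Glo is added for 30 min before luminescence reading.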
Coupling enz – inhibits coupling enzyme system, counter-screen for aldolase hits; coupling enzyme system counterscreen, AmpLite Red fluorescence; activity change, negative = inhibition, % at 58.2 µM, hits read low; 0.67% of 290,000 active; in the data active = activity change below about -30%
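First, compound is pin-transferred into glyceraldehyde-3-phosphate coupling-enzyme reagent at 57.5 uM final and held 10 min at RT. Next, substrate, coupling system and AmpLite Red are added. After 20 min RT, fluorescence (525/598 nm) is read.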
The depositor's hits bear a star; ? = inconclusive; nt = no result given; [ ] = dose if it differs, or a comment. Unless noted, calls come from the whole dose curve; as a rule, active = well fitted curve in the direction sought with a large enough effect; inconclusive = small, poorly fitted or top-dose-only effect, or another doubt; inactive = no such curve, though single readings can be large; an effect the other way counts as inactive or inconclusive. % is set by controls: 0 for no effect and ±100 for the full control effect.

SMILES | Gal4-VP16 FLuc | TSHR antag | RORgamma inh | ELG1 repair inh | Coupling enz
COC(=O)c1c(C)cc(C)n2c1nc1ccccc12 | -5.9% | 5.7 | 10µM* | -1.4% | 1.9
O=C(Nc1ccc(N2CCCCC2)c(S(=O)(=O)Nc2ccccc2Cl)c1)c1cccnc1 | nt | -21.9 | nt | 18.3µM* | nt
Cc1ccc(S(=O)(=O)/N=C2\C=C(Nc3ccc(O)cc3)C(=O)c3ccccc32)cc1 | nt | nt | nt | 10.3µM* | nt
C=CCNC(=O)c1ccc(OC)cc1 | -4.4% | 8.9 | -14.2% | 13.6% | 3.4
O=C(Nc1c(F)cccc1F)c1ccc2c(c1)CCN2S(=O)(=O)c1ccccc1 | -6.8% | -0.1 | 31.4% | ? | 0.3
CCCC[C@@H]1C[C@H]1C(NC(=O)c1cccs1)c1ccccc1C(F)(F)F (stereo partly specified) | 2.4% | nt | -19.0% | nt | -8.0
CS(=O)(=O)Nc1ccc(C2=NN(C(=O)CCCC(=O)O)C(c3cccs3)C2)cc1 (stereo unspecified) | 5.4% | 24.7 | 30.0% | 0.0% | -1.3
CC[C@@H]1Cn2c(c3nc(-c4ccccc4)nc-3n(C)c2=O)N1 | 0.8% | nt | -31.0% | nt | -0.3
CCOC(=O)N1CCN(S(=O)(=O)c2ccc(C)cc2)C1c1ccccc1 (stereo unspecified) | 1.0% | -3.3 | 10.6% | 25.9µM* | 0.6
CCOc1cc(C(=O)N=c2sccn2C)cc(Br)c1OC | 0.9% | -7.2 | 39.5% | ? | -0.2
CC(C)c1ccccc1NC(=S)NN(Cc1ccccc1)c1ccccc1 | ? | 5.0 | 2.24µM* | 2.9% | 0.7
CCCCOc1ccc(C(=O)Nc2ccc(OCC(=O)N3CCOCC3)cc2)cc1 | ? | -20.9 | -34.2% | ? | -1.3
O=C(c1cnn2c(C(F)(F)F)cc(-c3ccco3)nc12)N1CCc2ccccc2C1 | -16.3% | 1.6 | -6.2% | 23.1µM* | -0.1
FC(F)(F)c1cnc(-c2cnc(-c3ccccn3)nc2)c(Cl)c1 | -10.8% | 2.2 | 5.62µM* | ? | -1.8
CC(NC(=S)NC1CCC(C(C)(C)C)CC1)c1ccccc1 (stereo unspecified) | 2.82µM* | -12.2 | 1.58µM* | -0.5% | 1.1
CC(=O)Nc1ccc(NC(=O)C(C)Oc2ccc(C)nc2[N+](=O)[O-])cc1 (stereo unspecified) | nt | 7.2 | nt | 15.1% | nt
CCCCCCCCCCCCCCCCCCOC[C@H](COP(=O)([O-])OCC[N+](C)(C)C)OC | -7.5% | -81.3* | -22.2% | nt | 6.2
Cc1ccc(C(=O)NC(=S)NNC(=O)CCN2CCOCC2)cc1 | -12.5% | -6.4 | 11.2µM* | ? | -2.0
CC(C)Oc1ccc(C(=O)NC2=NCCS2)cc1 | 1.0%[10 µM] | 2.4 | 10µM* | ? | 7.7
COC(=O)c1cc(C(=O)NCc2ccc3c(c2)OCO3)cc([N+](=O)[O-])c1 | 4.1% | -7.8 | -1.7% | 7.8% | 0.7
Cc1ccc(S(=O)(=O)/N=C(/Nc2ccc([N+](=O)[O-])cc2[N+](=O)[O-])c2ccccc2)cc1 | nt | -20.0 | nt | 23.1µM* | nt
S=C(NCCc1ccccc1)Nc1ccc(Nc2ccccc2)cc1 | 12.6µM* | -18.5 | 5.01µM* | ? | 0.1
CN(C)CCN(Cc1cc2cc3c(cc2[nH]c1=O)OCO3)C(=S)NCc1ccco1 | -12.0% | 1.5 | -5.1% | 0.7% | 4.9
O=S1(=O)N=C(Nc2nc3c(s2)CCCC3)c2ccccc21 | 1.26µM* | -9.9 | 0.447µM* | ? | 3.5
COc1c[nH]n(C2CCCCC2)c(=O)c1=O | ? | -1.9 | 20µM* | -1.3% | 0.1
SMILES | Gal4-VP16 FLuc | TSHR antag | RORgamma inh | ELG1 repair inh | Coupling enz
Fc1ccc(NC(=S)Nc2ccc3nccnc3c2)cc1 | 30.0% | 0.9 | -13.0% | -17.1% | -19.7
COC(=O)CCC(=O)OC1(C)C(=O)C=C2C=C(C3CC3)N(c3ccccc3)C=C2C1=O (stereo unspecified) | -0.7% | -5.0 | -10.3% | -1.0% | -41.1*
Cc1ccc(NC(=O)CSc2nnc(NC(=O)c3ccc(S(=O)(=O)N4CCOCC4)cc3)s2)cc1 | 31.6µM* | -13.2 | -103.4% | ? | 4.1
Cc1cccc(N2C(=O)CC(Sc3ncn[nH]3)C2=O)c1 (stereo unspecified) | -11.3%[10 µM] | 7.5 | 12.6µM* | -1.2% | 1.3
CCOC(=O)c1ccc(NC(=S)Nc2cccc(C)n2)cc1 | ? | -6.4 | 0.891µM* | 8.0% | 4.4
C/C(CC(=O)Nc1ccccn1)=N\NC(=O)c1ccc(C)cc1 | -2.1% | -8.5 | -27.8% | 23.2% | 2.0
O=C(O)CC/C(=C\c1ccc2c(c1)OCO2)c1nc2ccccc2s1 | 5.0% | -11.8 | 11.0% | ? | 1.6
CC1=CC(C)(C)N2C(=O)C3(NCCc4c3[nH]c3ccccc43)c3cc(C)cc1c32 (stereo unspecified) | -9.9% | 19.3 | -6.6% | -9.3% | -1.6
C=CCN(CC=C)C(=S)NC(=O)/C=C/c1ccc(C)cc1 | ? | 8.5 | 6.31µM* | 6.3% | 7.5
CCCn1c(C)nc2c(NC(C)CN(C)C)nc(C)nc21 (stereo unspecified) | -0.8% | nt | -12.5% | nt | 0.4
Cc1cccnc1Nc1nc(-c2ccc(O)c(O)c2)cs1 | 7.08µM* | -29.9 | -111.5% | ? | -19.7
COc1ccc2c(c1)Cc1sc(NC(C)=O)nc1-2 | 25.6% | -1.4 | 8.5% | ? | -31.2*
CCCCCc1n[nH]c2c1CCCC2 | -25.6% | 6.0 | 10µM* | ? | -4.6
COc1ccc2c(c1)O[C@@H](c1cccc(C(F)(F)F)c1)[C@H](OC(=O)NCc1ccco1)C2=O | -3.3% | nt | -2.0% | nt | -0.2
CCCC[C@H]1C[C@@H]1[C@@H]1N(P(=O)(c2ccccc2)c2ccccc2)C[C@@](O)(c2ccccc2)CC12CC2 | ? | nt | ? | nt | -6.0
NC1=C(c2ccccc2)C(=O)NC1=O | -3.0% | 11.6 | -9.9% | 8.1% | 0.4
Nc1cc(=O)[nH]c(SCC(=O)c2ccc(F)cc2)n1 | 2.1% | -1.2 | 6.5% | 7.2% | -0.8
CC(C)N(C)Cc1nnnn1CC(=O)NCCc1cccc(C(F)(F)F)c1 | 4.1% | 9.8 | 0.5% | 0.1% | 4.3
C/C(=N\NC(=O)c1ccc2c(c1)OCO2)c1cccnc1 | -22.6% | -7.3 | ? | ? | -0.1
CCOC(=O)N1CCN(C(=O)CNC(=O)c2ccc(Cl)cc2)CC1 | 4.7% | 17.4 | 5.8% | 18.9% | nt
O=C(CC(Nc1ccccc1Cl)C(=O)O)c1ccccc1 (stereo unspecified) | 27.4%[10 µM] | 2.1 | 7.08µM* | ? | 4.4
N#Cc1c(N)nc(SCC(=O)OCc2ccccc2)c(C#N)c1-c1ccco1 | 1.7% | -78.5* | 0.3% | 1.9% | -1.0
CC1(CN2CCC(n3c(=O)[nH]c4ccccc43)CC2)OCc2ccccc2-n2cccc21 (stereo unspecified) | 1.6% | nt | 28.7% | nt | -0.3
COc1ccc(C(=O)C(C)OC(=O)c2nc3nccc(C)n3n2)cc1 (stereo unspecified) | nt | -0.7 | nt | ? | nt
O=C(O)c1nc(-c2ccccc2)n(-c2ccccc2)n1 | 1.9% | 8.3 | 24.4% | ? | 15.7
CC1Sc2ccc(S(=O)(=O)CCC(=O)NC3CCCC(C)C3C)cc2NC1=O (stereo unspecified) | 4.7% | 2.8 | -8.7% | -11.5% | 0.9
